# Reference: PubChem BioAssay AID1508600 (Functional Genomics Laboratory (NCATS/FGL), 2020)
# Screen size: about 53,000 sequences; about 3,700 (7%) were called active. Many of the other results were omitted from the sample, so actives are more common in it than they were. Unmarked numbers belong to inactive results.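 Rule for the calls: active = gene knockdowns whose robust z-score for IL-1 alpha signal is at least 2 or at most -2, so actives lie on both sides; inactive = the rest.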
# Test: Components of the Cytosolic LPS Sensing Pathway: Gene Identification via Genome-wide siRNA Screen;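 note: robust z of the log signal after scaling to non-targeting control siRNA wells of the plate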
# Settings: RAW264.7 macrophages, IL-1a HTRF, actives lie on both sides, screened at 100 nM (by protocol), cells primed 5 h with Pam3CSK4 first
# Summary of the method: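 Mouse macrophage line RAW264.7 is transfected with siRNA (100 nM final), grown 48h, primed with TLR ligand Pam3CSK4 5 h and given intracellular LipidA 24 h. IL-1a in supernatant is read by HTRF and viability by luminescence.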
row,Sequence,z-score
1,GCUGAUGUAAGUAUUCUAGTT against Pdcl,0.1
2,GGAGGUAUGGCGGUGAUUATT against Krt77,0.718
3,GGGUGCACUGGCUAAUAUATT against H2-Ea,1.13
4,GGAAGACCAGCAGUUAAGATT against Grb10,-1.56
5,GGUGUUUGUGAAGGAGCAGTT against Fam117a,2.98 (active)
6,GGGCUCCACAUGUUUGCAUTT against Ehmt1,0.392
7,GGUAAAUUACUCUGAUCAATT against Gpr61,-0.593
8,GCUUACUGUCCCUUAAGUUTT against Msantd1,2.45 (active)
9,GCUGAAAACUAGUCAGUCCTT against Epn3,-1.07
10,CCCGGACCUUGAAUAAGCATT against Piwil4,-1.06
11,GGUCAGAAUCUUUGUUCCUTT against Ndufs4,-0.912
12,GGCGAAUGUUUACGAGAACTT against Sh2d1b2,0.327
13,CCCGGAAUGUUUAGUAUCGTT against Fermt1,-1.25
14,GGAGGAAAACAAACCACAGTT against Tpbpa,0.0817
15,CCCUGACCUUGUGGUAGAATT against Aspdh,-0.165
16,GGGCAAAGGGAGUGACAAATT against Skp2,-1.95
17,GGUGCACACCAAUGUUCUGTT against Efemp2,2.03 (active)
18,GGCUCUGUUGAAUGCAACGTT against Slc39a6,-2.15 (active)
19,GGUGCAAGUUUUUCAGUCUTT against Castor2,0.411
20,GGGAAAUCCGAUAUUCCCUTT against Lats2,1.1
21,GGAAUUCUUCAUCCAUGGATT against Olfr570,-2.66 (active)
22,GGAUUUGUAAAUUACCUGGTT against Clec4d,0.544

row,Sequence,z-score
1,CGGAAAAAUGGAAGUAUAGTT against Mrtfb,-0.687
2,CCCAUAACAUUGGUGAUUATT against Vmn1r235,-0.205
3,GGAAAUUUGCCGGCCAAAUTT against Fam83a,0.557
4,GUUCUAUGGUAGACAUUAUTT against Gm5414,-2.35 (active)
5,GGAUCACUUUUAGUUUUCUTT against C230013L11Rik,-0.0242
6,GGAUGAAGCCUUCAUCAGGTT against Adcy6,0.0162
7,GGCAAUUUCUAAACAGGGATT against Atp6v1f,-2.01 (active)
8,AGUAUUCUUUGCUUUCCUUTT against Olfr822,0.731
9,GGUCUUUGUACAUCAAUGUTT against Zfp677,-0.241
10,GGAUUCAGAAGCAGCAACATT against Nr1h2,-2.29 (active)
11,GGUCUUUGACAUUUUGAAUTT against Lrrk2,-0.295
12,GGGAUCUUACAUGCCACCATT against Olfr1231,-0.000779
13,GGACCAGUUUGAGUAUGAGTT against Tmem11,-1.58
14,GCGGUGCCAAAGGUAUUAATT against Rad51ap1,-0.0801
15,GGCAGAGACCUCAAAACCATT against Selplg,-2.33 (active)
16,GGUCGUGCGAUCCACAGAUTT against Vangl2,-0.44
17,GCAGUUACGUUAGUUAAUATT against Plekha1,1.1
18,GGGUCCUUUUUCACAUGGUTT against Asph,2.82 (active)
19,GGAGCUGAGGAAAAAGAUUTT against Uhrf1,-0.993
20,GGACUGUUUACUCAGCUCATT against Slc25a33,-2.02 (active)
21,GGAAAGCUUGGACAUUAAGTT against Rps6kc1,-0.0887
22,GCUACUGCCGGAAUUUGGUTT against Tiam1,0.497

row,Sequence,z-score
1,GGACCAAGGCUUGGAUCUUTT against Magea6,0.527
2,GGCUGUAUGCUCAGACUGATT against Olfr147,-1.25
3,GCAUGAUGGUGCGCUUAAGTT against Ngdn,-0.187
4,GGGAAUUCACACUGUCUGGTT against Tmem176a,-1.73
5,GGCUGAAAAUGGGAAGCUUTT against Gm5069,0.0536
6,GGUGAGAUAGGUCUAGUUGTT against Col10a1,-0.273
7,GGACAAAACCUCAGUUGAUTT against Bves,1.05
8,CCUAGGUGUCGUACACAAATT against Galns,2.45 (active)
9,GGUCCGAUAUCUGAGUCUCTT against Hic1,0.471
10,GGUGUUAAUCCAGUUCAAUTT against Bbs12,2.26 (active)
11,CCAGUAUCUAAUUGGAAUATT against Paqr8,2.07 (active)
12,GGAGUAAACCUACUGCUCATT against Esam,2.14 (active)
13,GGCUACACUCUGACAGCACTT against Znhit2,-0.666
14,GGGAAACAAACAGAAGAACTT against Cfap65,-1.2
15,CCGCCUAAAUGACUUGACATT against Fbxw14,-1.1
16,GGAUGAGAAAUACUUUCGGTT against C8a,0.126
17,CCUUUAAAAGUACCAACCCTT against B9d1,0.679
18,GGAAAAAAAACACUGACUGTT against Hoxa5,1.05
19,GGACUGUUGCAUGACUCUCTT against Evc,1.08
20,GGGUUUGAUCAACAGAGCCTT against Id1,-0.64
21,UCUGCUCAACAUCGUCAAUTT against Sstr3,0.719
22,GGAGAAGACCAUAAAGAAGTT against Flywch1,-0.554

row,Sequence,z-score
1,GGACCAUGUGGACUUUAGCTT against Sema7a,-0.522
2,GUGACUCCCAAACUCCUGATT against Olfr1180,-1.81
3,GGAAGAGGACACAUUAGGCTT against Gtsf1l,0.11
4,GCAUUUAUAAUUGCUGAACTT against Cbx1,-0.637
5,GGAUCAACGGAUUUUAGAATT against Gcfc2,1.21
6,GGAGAUCCGAGUGAGGAAUTT against Eif3b,2.91 (active)
7,GGACACUGUACUCAAACCUTT against Cntnap5b,-2.86 (active)
8,GGACUGAACCGUUUUAAAGTT against Fmo3,-0.317
9,GCUAAUAUGCCACUGCCCGTT against Pls3,1.55
10,GGAUCCUGUCCACAAGCACTT against Astn1,0.519
11,CCAAAGUCAUAAUUCCAACTT against Timm23,0.202
12,GGAAAAAUGGCAACUUCAATT against Dock3,0.766
13,GGAUUAAAGAAAGACAUUGTT against Yme1l1,-2.04 (active)
14,CCGUGUGGUCUGAUAAAAGTT against Fbxl8,-0.714
15,GCUGAUGGAGAGUUAUUUGTT against Rcbtb1,0.675
16,GGAGUUUAAGAAGACGCACTT against Slc26a3,1.62
17,GGUCAAAGUGUAACUUGUUTT against Rwdd4a,-0.0956
18,UCUUUGUGAUUUCGAAGCCTT against Slc17a9,2.31 (active)
19,CGAGGACUCAAUAGUAGCCTT against Proser3,-0.678
20,CCACUUUAGCUCCUUUAAGTT against Tet3,-0.438
21,GGUUUUAUUUGGGAUUAGCTT against Arfgap2,0.327
22,GGAGUAUUCAACAUUUGUATT against Trim11,-0.523

row,Sequence,z-score
1,GGAUGAGGAGGAUACAAAGTT against Eif3c,0.228
2,GGAUUGAGAAAAUCUACAUTT against Tnfrsf8,0.505
3,GGGACUUGUCCAUCCUUUUTT against Qrfprl,-1.71
4,CCAAAUUGCUUACAUGAUATT against Greb1,1.44
5,UCUAUCUCAUUACUAUUGUTT against Olfr190,0.649
6,GGCAUGGAUUGGUGAGAUUTT against 9330175E14Rik,-0.576
7,GGAAUAUCCGUAAUAACUATT against Grin2b,2.82 (active)
8,GGCGAUUAAACUAUACAUUTT against Rrm2,0.0358
9,GGAAACCUAUGUCUCAAGATT against Mrps36,-0.332
10,GCACUGUGAAUUUGUCAUUTT against Umps,1.22
11,GGAUAUGUCGGAAAAAGCCTT against Cfh,0.271
12,GGACGUGUACAUUGUCAAGTT against Unc5a,2.07 (active)
13,GGCUAAUUCUCAAAGAGAUTT against Dnttip2,-1.87
14,CCGAUUGAAAUAUGAAUCCTT against Cuedc1,1.22
15,GGUUAACAUUUUCAGUCAUTT against Itga2,-0.986
16,GGAUGUGAUCCUACUGACATT against Tmem208,0.793
17,GGGAGGAAGUGGAAGUUCUTT against Tsc22d1,0.488
18,GGAAAGAUUUCGAACAAUCTT against Rab1a,1.66
19,GGAUAUGCUCUCUUGGCUCTT against Ctsk,-2.07 (active)
20,GGAGAUCUUCAAUAUGUUATT against Supt6,-2.25 (active)
